Measured values: the supplement of paper PMC6331611
± gives the standard deviation of the averaged measurements. Over roughly 1,600 compounds, “normalized intracellular growth (luminescence, IQM-normalized) in RAW264.7 macrophages” has its median near 1; the lowest 2% begin near 0.43. This excerpt belongs to a sample that is enriched for the lowest values.

Tested on: Salmonella enterica serovar Typhimurium SL1344
Experiment: normalized intracellular growth (luminescence, IQM-normalized) in RAW264.7 macrophages (fraction of plate interquartile mean); higher = more bacterial growth (less inhibition)
Conditions: 10 µM

Row | SMILES | normalized intracellular growth (time point: T3 (3 h)) | normalized intracellular growth (time point: Tfinal (~6 h))
1 | OC[C@@H](O)[C@@H](O)CO | 0.947 ± 0.1 | 1.08 ± 0.11
2 | FCOC(C(F)(F)F)C(F)(F)F | 1.01 ± 0.052 | 0.806 ± 0.18
3 | C[C@@H]1CC2C3C[C@H](F)C4=CC(=O)C=C[C@]4(C)[C@@]3(F)[C@@H](O)C[C@]2(C)[C@@]1(O)C(=O)COC(=O)C(C)(C)C (stereo not given in full) | 0.961 ± 0.055 | 0.888 ± 0.12
4 | C[C@@H]1CN(c2c(F)c(N)c3c(=O)c(C(=O)O)cn(C4CC4)c3c2F)C[C@H](C)N1 | 1.08 ± 0.037 | 0.0132 ± 0.002
5 | CNC(=O)c1c(I)c(NC(C)=O)c(I)c(C(=O)O)c1I | 1.01 ± 0.056 | 0.883 ± 0.21
6 | NC[C@H]1O[C@H](O[C@H]2[C@H](O)[C@@H](O[C@H]3O[C@H](CO)[C@@H](O)[C@H](N)[C@H]3O)[C@H](N)C[C@@H]2N)[C@H](N)[C@@H](O)[C@@H]1O | 0.81 ± 0.012 | 0.554 ± 0.025
7 | CNC(=N)NCCC[C@H](N)C(=O)O | 1.11 ± 0.029 | 0.921 ± 0.26
8 | CCCCC(CC)COc1ccc(-c2nc(-c3ccc(OC)cc3)nc(-c3ccc(OCC(CC)CCCC)cc3O)n2)c(O)c1 (stereo not given) | 1.02 ± 0.065 | 1.1 ± 0.17
9 | CCC(=O)O[C@H](CC(=O)O)C[N+](C)(C)C | 1.06 ± 0.052 | 1 ± 0.028
10 | C[N+]1(C)[C@@H]2CC[C@H]1C[C@@H](OC(=O)C(O)c1ccccc1)C2 (stereo not given in full) | 0.968 ± 0.056 | 1.06 ± 0.025
11 | Nc1nc(F)nc2c1ncn2[C@@H]1O[C@H](COP(=O)(O)O)[C@@H](O)[C@@H]1O | 0.982 ± 0.061 | 1.16 ± 0.13
12 | OC[C@H]1O[C@@H](O[C@H]2[C@H](O)[C@@H](O)C(O)O[C@@H]2CO)[C@H](O)[C@@H](O)[C@H]1O (stereo not given in full) | 1.05 ± 0.022 | 1.04 ± 0.026
13 | CCN(CC)CCOc1ccc2c(c1)C(=O)c1cc(OCCN(CC)CC)ccc1-2 | 1 ± 0.035 | 1 ± 0.021
14 | COc1ccc(C[C@H](N)C(=O)N[C@H]2[C@@H](O)[C@H](n3cnc4c(N(C)C)ncnc43)O[C@@H]2CO)cc1 | 0.993 ± 0.058 | 1.05 ± 0.16
15 | CCCc1nc(C(C)(C)O)c(C(=O)OCc2oc(=O)oc2C)n1Cc1ccc(-c2ccccc2-c2nnn[nH]2)cc1 | 1 ± 0.026 | 0.855 ± 0.39
16 | NCCCC(=O)O [gamma-AMINOBUTYRIC ACID] | 0.9762 ± 0.0094 | 1.05 ± 0.096
17 | Cc1cc(-c2ccc(/N=N/c3ccc4c(S(=O)(=O)O)cc(S(=O)(=O)O)c(N)c4c3O)c(C)c2)ccc1/N=N/c1ccc2c(S(=O)(=O)O)cc(S(=O)(=O)O)c(N)c2c1O | 1.06 ± 0.038 | 1.36 ± 0.084
18 | CN(C)c1ccc2nc3ccc(=[N+](C)C)cc-3sc2c1 | 1.29 ± 0.088 | 1.4 ± 0.2
19 | S=C1SCN(Cc2ccccc2)CN1Cc1ccccc1 | 1.01 ± 0.087 | 0.779 ± 0.14
20 | NCCCC(O)(P(=O)(O)O)P(=O)(O)O | 0.994 ± 0.083 | 1.12 ± 0.14
21 | CCOC(=S)SSC(=S)OCC | 0.994 ± 0.036 | 0.924 ± 0.067
22 | CC[n+]1c(-c2ccccc2)c2cc(N)ccc2c2ccc(N)cc21 | 0.993 ± 0.05 | 1.13 ± 0.11
23 | CS(=O)(=O)c1ccc([C@@H](O)[C@@H](CF)NC(=O)C(Cl)Cl)cc1 | 1.27 ± 0.096 | 0.22 ± 0.17
24 | CN(Cc1cnc2nc(N)nc(N)c2n1)c1ccc(C(=O)NC(CCC(=O)O)C(=O)O)cc1 (racemic) | 1.05 ± 0.046 | 0.825 ± 0.024
25 | COc1ccc(CN(CCN(C)C)c2ncccn2)cc1 | 1.1 ± 0.06 | 1.1 ± 0.093

Row | SMILES | normalized intracellular growth (time point: T3 (3 h)) | normalized intracellular growth (time point: Tfinal (~6 h))
26 | CO/N=C(\C(=O)N[C@@H]1C(=O)N2C(C(=O)OC(C)OC(C)=O)=C(COC(N)=O)CS[C@H]12)c1ccco1 (stereo not given in full) | 1.09 ± 0.063 | 0.977 ± 0.23
27 | C[C@@H]1O[C@@H](OC[C@H]2O[C@@H](Oc3c(-c4ccc(OCCO)c(OCCO)c4)oc4cc(OCCO)cc(O)c4c3=O)[C@H](O)[C@@H](O)[C@@H]2O)[C@H](O)[C@H](O)[C@H]1O | 0.951 ± 0.034 | 0.746 ± 0.24
28 | Cc1nccnc1N1CCCCC1 | 1.09 ± 0.057 | 0.933 ± 0.023
29 | COc1cc(/C=C/C(N)=O)cc(OC)c1OC | 1.04 ± 0.084 | 1.03 ± 0.12
30 | CC(=O)OC1CC2CCC1(C)C2(C)C (stereo not given) | 1.011 ± 0.01 | 1.14 ± 0.018
31 | S=C=Nc1ccc(N=C=S)cc1 | 1.04 ± 0.035 | 1.01 ± 0.11
32 | CCOc1nc2cccc(C(=O)O)c2n1Cc1ccc(-c2ccccc2-c2nnn[nH]2)cc1 | 0.992 ± 0.057 | 1.04 ± 0.034
33 | Cc1cc(C(C)(C)C)c(O)c(C(C)(C)C)c1 | 1.06 ± 0.046 | 0.834 ± 0.12
34 | NC(=O)c1ccc([N+](=O)[O-])cc1Cl | 1.06 ± 0.052 | 1.18 ± 0.017
35 | CCCCCN(C)CCC(O)(P(=O)(O)O)P(=O)(O)O | 0.886 ± 0.014 | 0.0897 ± 0.012
36 | C[C@]12C=CC(=O)C=C1CC[C@@H]1[C@@H]2[C@@H](O)C[C@@]2(C)[C@H]1CC[C@]2(O)C(=O)COP(=O)(O)O | 0.954 ± 0.029 | 1.16 ± 0.24
37 | CC1(C)[C@H]2CC[C@]1(CS(=O)(=O)O)C(=O)C2=Cc1ccc(C=C2C(=O)[C@@]3(CS(=O)(=O)O)CC[C@@H]2C3(C)C)cc1 | 0.978 ± 0.028 | 1.17 ± 0.22
38 | Cc1ncc(CSSCc2cnc(C)c(O)c2CO)c(CO)c1O | 0.943 ± 0.057 | 1.06 ± 0.015
39 | NC(=O)c1ccccc1O | 1.04 ± 0.085 | 0.978 ± 0.036
40 | CC1=C(C(=O)O)N2C(=O)[C@@H](NC(=O)[C@H](N)c3ccccc3)[C@H]2SC1 | 1.017 ± 0.0017 | 1.07 ± 0.1
41 | CCCc1nc(C(C)(C)O)c(C(=O)O)n1Cc1ccc(-c2ccccc2-c2nnn[nH]2)cc1 | 1.027 ± 0.0089 | 1.118 ± 0.0057
42 | COc1cc(Cc2cnc(N)nc2N)cc(OC)c1OC | 0.563 ± 0.068 | 0.155 ± 0.025
43 | NC(=O)NC(=O)Cc1ccccc1 | 0.993 ± 0.021 | 0.979 ± 0.038
44 | C1CNCCN1 | 0.991 ± 0.091 | 0.655 ± 0.077
45 | CO/N=C(\C(=O)N[C@@H]1C(=O)N2C(C(=O)O)=C(CSC(=O)c3ccco3)CS[C@H]12)c1csc(N)n1 | 1 ± 0.029 | 0.0233 ± 0.0029
46 | NCCNCCNCCN | 0.972 ± 0.044 | 1.2 ± 0.037
47 | CCCCC(=O)N(Cc1ccc(-c2ccccc2-c2nnn[nH]2)cc1)[C@H](C(=O)O)C(C)C | 0.881 ± 0.033 | 0.239 ± 0.016
48 | CS(=O)(=O)c1ccc([C@@H](O)[C@@H](CO)NC(=O)C(Cl)Cl)cc1 | 0.925 ± 0.07 | 0.767 ± 0.047
49 | O=C(O)CCC(=O)OC[C@@H](NC(=O)C(Cl)Cl)[C@H](O)c1ccc([N+](=O)[O-])cc1 | 0.927 ± 0.048 | 0.178 ± 0.014
50 | C[C@@H]1CN(c2c(F)c(F)c3c(=O)c(C(=O)O)cn(C4CC4)c3c2F)C[C@H](C)N1 | 0.986 ± 0.025 | 0.0257 ± 0.0074

Row | SMILES | normalized intracellular growth (time point: T3 (3 h)) | normalized intracellular growth (time point: Tfinal (~6 h))
51 | CC(C)(C)CC(C)(C)c1cc(Cc2cc(C(C)(C)CC(C)(C)C)cc(-n3nc4ccccc4n3)c2O)c(O)c(-n2nc3ccccc3n2)c1 | 1.02 ± 0.096 | 1.19 ± 0.3
52 | CC1=C(C(=O)O)N2C(=O)[C@@H](NC(=O)[C@H](N)c3ccc(O)cc3)[C@H]2SC1 | 0.982 ± 0.0066 | 0.831 ± 0.018
53 | CO/N=C(\C(=O)N[C@@H]1C(=O)N2C(C(=O)O)=C(CSc3nc(=O)c(O)nn3C)CS[C@H]12)c1csc(N)n1 | 0.891 ± 0.022 | 0.311 ± 0.035
54 | O=C(N[C@H](CO)[C@H](O)c1ccc([N+](=O)[O-])cc1)C(Cl)Cl | 0.927 ± 0.049 | 0.163 ± 0.022
55 | O=C(O)CN(CCN(CC(=O)O)CC(=O)O)CC(=O)O.[Na+].[Na+].[Na+] | 1.03 ± 0.021 | 1.54 ± 0.093
56 | CC(=O)Nc1ccc(S(=O)(=O)Nc2ccc([N+](=O)[O-])cc2)cc1 | 0.992 ± 0.038 | 1.03 ± 0.15
57 | CCCCCCCCCCCCCCCC(=O)OC[C@@H](NC(=O)C(Cl)Cl)[C@H](O)c1ccc([N+](=O)[O-])cc1 | 1.04 ± 0.037 | 0.822 ± 0.14
58 | CC(=O)N[C@@H]([C@@H](O)[C@H](O)[C@H](O)CO)[C@@H](O)CC(=O)C(=O)O | 1.02 ± 0.058 | 1.06 ± 0.24
59 | CO/N=C(\C(=O)N[C@@H]1C(=O)N2C(C(=O)O)=C(CSc3nnnn3C)CS[C@H]12)c1csc(N)n1 | 0.987 ± 0.052 | 0.935 ± 0.032
60 | O=C1c2ccccc2C(=O)C1c1ccc(Br)cc1 | 1.08 ± 0.047 | 1.15 ± 0.21
61 | Nc1nc(/C(=C/CC(=O)O)C(=O)N[C@@H]2C(=O)N3C(C(=O)O)=CCS[C@H]23)cs1 | 0.951 ± 0.059 | 0.0259 ± 0.0032
62 | CCOC(=O)C1=C[C@@H](OC(CC)CC)[C@H](NC(C)=O)[C@@H](N)C1 | 1.01 ± 0.021 | 1.33 ± 0.15
63 | CO/N=C1\C[C@]2(C[C@@H]3C[C@@H](C/C=C(\C)C[C@@H](C)/C=C/C=C4\CO[C@@H]5[C@H](O)C(C)=C[C@@H](C(=O)O3)[C@]45O)O2)O[C@H](/C(C)=C/C(C)C)[C@H]1C | 0.979 ± 0.022 | 0.831 ± 0.033
64 | CC(=O)Nc1ccc(S(=O)(=O)c2ccc(NC(C)=O)cc2)cc1 | 1.01 ± 0.04 | 0.912 ± 0.062
65 | Cc1ccc2c(Br)cc(Br)c(OC(=O)c3ccccc3)c2n1 | 0.944 ± 0.025 | 1.01 ± 0.097
66 | COc1ccc(Cc2cnc(N)nc2N)cc1OC | 0.784 ± 0.028 | 0.17 ± 0.021
67 | CCCCC1=NC2(CCCC2)C(=O)N1Cc1ccc(-c2ccccc2-c2nnn[nH]2)cc1 | 1.06 ± 0.014 | 1.14 ± 0.22
68 | Cc1cc2nc3c(=O)[nH]c(=O)nc-3n(CC(O)C(O)C(O)COP(=O)(O)O)c2cc1C (stereo not given) | 0.886 ± 0.064 | 1.08 ± 0.19
69 | C[C@@H]1NC(=O)[C@@H](N)CNC(=O)[C@H](C2CCNC(=N)N2)NC(=O)/C(=C/NC(N)=O)NC(=O)[C@H](CNC(=O)CC(N)CCCN)NC1=O.N=C1NCC[C@H]([C@@H]2NC(=O)/C(=C/NC(N)=O)NC(=O)[C@H](CNC(=O)C[C@@H](N)CCCN)NC(=O)[C@H](CO)NC(=O)[C@@H](N)CNC2=O)N1 | 0.976 ± 0.016 | 0.966 ± 0.059
70 | O=C(O)C1=C(CSc2nnnn2CS(=O)(=O)O)CS[C@@H]2[C@H](NC(=O)[C@H](O)c3ccccc3)C(=O)N12 | 0.979 ± 0.034 | 0.824 ± 0.19
71 | O=C1OC2(c3ccc(O)cc3Oc3cc(O)ccc32)c2ccccc21 | 1.02 ± 0.069 | 0.891 ± 0.079
72 | CO/N=C(\C(=O)N[C@@H]1C(=O)N2C(C(=O)O)=C(COC(N)=O)CS[C@H]12)c1ccco1 | 0.994 ± 0.043 | 0.732 ± 0.083
73 | Cn1nnnc1SCC1=C(C(=O)O)N2C(=O)[C@@H](NC(=O)[C@H](OC=O)c3ccccc3)[C@H]2SC1 | 0.866 ± 0.094 | 0.979 ± 0.024
74 | CCCCc1nc(Cl)c(CO)n1Cc1ccc(-c2ccccc2-c2nnn[nH]2)cc1 | 0.909 ± 0.056 | 0.215 ± 0.0058
75 | C[C@H]1O[C@@H](O[C@H]2[C@@H](O)C[C@H](O[C@H]3[C@@H](O)C[C@H](O[C@H]4CC[C@@]5(C)[C@H](CC[C@@H]6[C@@H]5CC[C@]5(C)[C@@H](C7=CC(=O)OC7)CC[C@]65O)C4)O[C@@H]3C)O[C@@H]2C)C[C@H](O)[C@@H]1O | 1.03 ± 0.042 | 1.08 ± 0.087
